{"source": "the supplement of paper PMC3334620", "note": "Whole data set: some 33,000 sequences, median “E-score (-0.5 to 0.5)” near -0.053, cut for the highest 2% near 0.37. Many of the other results were omitted from the sample, so the highest values are more common in it than they were.", "data": [{"molecular_target": "Hap1 (UniProt P0CE41)", "sequence (P0CE41 whole entry, the tested form may be a part)": "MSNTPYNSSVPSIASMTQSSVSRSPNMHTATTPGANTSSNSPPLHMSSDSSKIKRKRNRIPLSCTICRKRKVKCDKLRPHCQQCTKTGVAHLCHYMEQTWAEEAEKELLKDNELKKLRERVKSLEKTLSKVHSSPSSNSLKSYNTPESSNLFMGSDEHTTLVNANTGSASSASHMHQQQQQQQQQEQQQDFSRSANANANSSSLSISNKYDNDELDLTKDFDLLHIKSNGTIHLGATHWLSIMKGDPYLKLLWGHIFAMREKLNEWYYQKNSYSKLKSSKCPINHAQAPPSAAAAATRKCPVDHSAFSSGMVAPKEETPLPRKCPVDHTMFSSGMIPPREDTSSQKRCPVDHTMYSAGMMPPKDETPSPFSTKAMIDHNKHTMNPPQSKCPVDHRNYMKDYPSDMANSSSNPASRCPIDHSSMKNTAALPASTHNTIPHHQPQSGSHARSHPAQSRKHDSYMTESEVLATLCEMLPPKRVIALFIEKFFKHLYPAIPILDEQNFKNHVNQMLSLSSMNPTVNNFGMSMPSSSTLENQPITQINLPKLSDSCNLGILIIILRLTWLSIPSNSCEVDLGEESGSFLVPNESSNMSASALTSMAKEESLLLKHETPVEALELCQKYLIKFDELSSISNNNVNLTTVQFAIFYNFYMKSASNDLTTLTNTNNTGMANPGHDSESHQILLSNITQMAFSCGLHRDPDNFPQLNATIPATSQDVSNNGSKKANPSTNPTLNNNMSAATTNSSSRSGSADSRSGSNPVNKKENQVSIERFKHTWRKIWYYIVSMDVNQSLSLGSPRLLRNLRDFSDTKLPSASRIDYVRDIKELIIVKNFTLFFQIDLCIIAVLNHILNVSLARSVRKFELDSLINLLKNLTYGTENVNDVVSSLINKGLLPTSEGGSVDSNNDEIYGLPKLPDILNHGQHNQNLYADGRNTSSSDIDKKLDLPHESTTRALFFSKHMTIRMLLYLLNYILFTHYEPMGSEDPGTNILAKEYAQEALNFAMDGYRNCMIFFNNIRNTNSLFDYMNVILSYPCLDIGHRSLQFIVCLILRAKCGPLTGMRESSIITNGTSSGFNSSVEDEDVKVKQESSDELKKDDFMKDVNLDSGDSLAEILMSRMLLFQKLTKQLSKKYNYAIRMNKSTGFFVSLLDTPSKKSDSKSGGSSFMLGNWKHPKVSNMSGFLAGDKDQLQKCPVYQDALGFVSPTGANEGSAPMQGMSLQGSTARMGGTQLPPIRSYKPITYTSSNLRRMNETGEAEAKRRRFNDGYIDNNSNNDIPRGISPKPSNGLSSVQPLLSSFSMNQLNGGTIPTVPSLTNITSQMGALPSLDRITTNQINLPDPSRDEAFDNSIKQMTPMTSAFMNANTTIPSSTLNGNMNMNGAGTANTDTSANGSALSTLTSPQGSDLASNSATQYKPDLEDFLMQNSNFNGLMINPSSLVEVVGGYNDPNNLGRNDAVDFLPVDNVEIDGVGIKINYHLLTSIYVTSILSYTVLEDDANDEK", "test": "PBM E-score (8-mer binding enrichment) (E-score (-0.5 to 0.5)); higher = stronger / more preferred TF binding", "conditions": "protein concentration: 200 nM; construct: GST-DNA-binding domain", "method": "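Universal 'all 10-mer' protein binding microarrays (Agilent AMADID 015681) probed with GST-tagged S. cerevisiae TFs (full-length or DBD) made by in vitro transcription/translation (PURExpress), about 100-200 nM. Bound TF was detected with fluorescent anti-GST. Each ungapped 8-mer (which stands for itself and its reverse complement) is scored by the PBM enrichment score (E-score), a modified Wilcoxon-Mann-Whitney statistic from -0.5 to +0.5, computed with the Universal PBM Analysis Suite. Scale: above 0.35 generally sequence-specific binding.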", "values": [{"sequence": "GGCCATAC", "PBM E-score": 0.17}, {"sequence": "GACCGATA", "PBM E-score": 0.434}, {"sequence": "TACGGTAA", "PBM E-score": 0.0382}, {"sequence": "AATCGCCC", "PBM E-score": 0.0407}, {"sequence": "CGGTTCTA", "PBM E-score": 0.276}, {"sequence": "AATTCCGT", "PBM E-score": 0.414}, {"sequence": "CAGAACAA", "PBM E-score": -0.101}, {"sequence": "CTAGCCGA", "PBM E-score": 0.25}, {"sequence": "AGAGAACG", "PBM E-score": -0.258}, {"sequence": "CGGTCTGA", "PBM E-score": 0.205}, {"sequence": "CTCCGGTA", "PBM E-score": 0.439}, {"sequence": "AGGGCGTA", "PBM E-score": -0.137}, {"sequence": "GAGCTGCA", "PBM E-score": -0.00591}, {"sequence": "AAAGTCCG", "PBM E-score": 0.446}, {"sequence": "ACGTCTGG", "PBM E-score": -0.202}, {"sequence": "AATGGGCG", "PBM E-score": -0.0792}, {"sequence": "CTCCGGAC", "PBM E-score": 0.454}, {"sequence": "ATACCGGA", "PBM E-score": 0.437}, {"sequence": "ACACCTTC", "PBM E-score": 0.105}, {"sequence": "CACAGTCA", "PBM E-score": -0.284}, {"sequence": "GGCCCGCA", "PBM E-score": 0.157}, {"sequence": "GAACTGCC", "PBM E-score": -0.0156}, {"sequence": "CGGTCAAA", "PBM E-score": 0.269}, {"sequence": "GGAGTATA", "PBM E-score": 0.206}, {"sequence": "GTACGGAA", "PBM E-score": 0.28}, {"sequence": "CGGCTTAA", "PBM E-score": 0.391}, {"sequence": "GAGCCGGA", "PBM E-score": 0.379}, {"sequence": "ATTTTCGA", "PBM E-score": -0.0541}, {"sequence": "CTAGCAGA", "PBM E-score": -0.242}, {"sequence": "CTTCTAGA", "PBM E-score": -0.156}, {"sequence": "CTACCGGA", "PBM E-score": 0.412}, {"sequence": "AGGCCGAC", "PBM E-score": 0.32}, {"sequence": "ACCTCCGA", "PBM E-score": 0.391}, {"sequence": "ACGTACTG", "PBM E-score": -0.144}, {"sequence": "TACTCGGA", "PBM E-score": 0.312}, {"sequence": "ATGTCCTG", "PBM E-score": 0.00518}, {"sequence": "AGACCGGA", "PBM E-score": 0.334}, {"sequence": "CCACTGGG", "PBM E-score": -0.145}, {"sequence": "ATACCCTG", "PBM E-score": -0.0146}, {"sequence": "CGGCTACG", "PBM E-score": 0.111}, {"sequence": "GGGGCGTA", "PBM E-score": 0.00742}, {"sequence": "ACGACCGG", "PBM E-score": 0.292}, {"sequence": "CTGCTCCA", "PBM E-score": -0.239}, {"sequence": "ACGGCCTG", "PBM E-score": -0.0121}, {"sequence": "GAAAGACA", "PBM E-score": -0.0415}, {"sequence": "AATCTCCC", "PBM E-score": 0.00843}, {"sequence": "AGAGTAAT", "PBM E-score": 0.076}, {"sequence": "AGCCCTTG", "PBM E-score": -0.311}, {"sequence": "ACTTCTGG", "PBM E-score": -0.297}, {"sequence": "AGGACTTC", "PBM E-score": -0.152}, {"sequence": "GCGGATTA", "PBM E-score": 0.189}, {"sequence": "ACCGGTAG", "PBM E-score": 0.228}, {"sequence": "CGAGGGCA", "PBM E-score": -0.00305}, {"sequence": "CCGTCCGA", "PBM E-score": 0.399}, {"sequence": "AAGCCCGG", "PBM E-score": 0.407}, {"sequence": "AAATCCCT", "PBM E-score": -0.166}, {"sequence": "ATGAGTTA", "PBM E-score": -0.207}, {"sequence": "GGTAGTTA", "PBM E-score": 0.0824}, {"sequence": "CGGTGCTC", "PBM E-score": 0.161}, {"sequence": "ACCTTGCC", "PBM E-score": -0.132}, {"sequence": "TACTTAGA", "PBM E-score": -0.362}, {"sequence": "AAGGCAAA", "PBM E-score": -0.28}, {"sequence": "AGCGCATG", "PBM E-score": -0.2}, {"sequence": "GAACCCGA", "PBM E-score": 0.23}, {"sequence": "CATCGGAC", "PBM E-score": 0.401}, {"sequence": "CGGACGGA", "PBM E-score": 0.397}, {"sequence": "GTCCGATA", "PBM E-score": 0.463}, {"sequence": "ATCCGTTA", "PBM E-score": 0.409}, {"sequence": "CTCCGACA", "PBM E-score": 0.291}, {"sequence": "AAACGCCG", "PBM E-score": 0.402}, {"sequence": "CCCAACAG", "PBM E-score": -0.328}, {"sequence": "ATAGAGGA", "PBM E-score": -0.186}, {"sequence": "AAAGTAAG", "PBM E-score": -0.163}, {"sequence": "CGGCGGAA", "PBM E-score": 0.396}, {"sequence": "AACACCGT", "PBM E-score": 0.245}, {"sequence": "CGGGCTTA", "PBM E-score": 0.437}, {"sequence": "GCGGAGTA", "PBM E-score": 0.25}, {"sequence": "AAATCCAC", "PBM E-score": 0.0573}, {"sequence": "GCCCGAAA", "PBM E-score": 0.342}, {"sequence": "TGCCGACA", "PBM E-score": 0.223}, {"sequence": "TGACCTAA", "PBM E-score": -0.158}, {"sequence": "ACTCGTCG", "PBM E-score": -0.172}, {"sequence": "ACTTCGGG", "PBM E-score": 0.247}, {"sequence": "CCCGACAA", "PBM E-score": 0.311}, {"sequence": "CTACCAGC", "PBM E-score": -0.319}, {"sequence": "ACGATAGG", "PBM E-score": 0.0214}, {"sequence": "TAATCCGA", "PBM E-score": 0.346}]}]}
